MCF10A rereplic: DNA re-replication induction in MCF 10a cells; MCF 10A DNA re-replication, Hoechst nuclear intensity, 48 h; Potency, µM (titrated, usually from 46.1 µM), for the others: top-dose activity, positive = re-replication, usual class: activators; 350,000 tested, 2.9% active; note: potency is the fitted concentration of half-maximal effect; % of control where 0% means no effect; nearly all actives have a fitted effect of over 50% in size
SW480 rerep: induces DNA re-replication in SW480 colon adenocarcinoma cells; 340,000 tested, 1.8% active; SW480 DNA re-replication, Hoechst DNA content imaging, 48 h; Potency, µM (highest dose often 46.1 µM), for inactives: top-dose re-replication activation, usual class: activators; AID 624297; note: potency is the fitted concentration of half-maximal effect; % of control where 0% means no effect; nearly all actives have a fitted effect of over 55% in size
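Hoechst fluorescence of nuclei (405 nm excitation, 500-530 nm emission) measured by plate-scanning imager after 48 hr compound exposure at 37 C; re-replication scored as increased number of nuclei with elevated intensity.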
DT40 TDP1 CPT: growth inhibition of DT40 Tdp1-/-;hTDP1 cells with camptothecin (screen for TDP1 inhibitors); Potency, µM (titrated, usually from 46.2 µM), without a hit: at the highest dose activity change, negative = growth inhibition, actives largely listed as inhibitors; chicken DT40 Tdp1-/-;hTDP1 cells + 20 nM CPT, ATP luminescence, 48 h; 420,000 tested, 12% active; AID 686979; note: potency is the fitted concentration of half-maximal effect; % is set by controls: 0 for no effect and ±100 for the full control effect; nearly all actives have a fitted effect of over 55% in size
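Cell growth measured by CellTiter-Glo luminescence after a minimum 48 h, 37 C compound exposure with 20 nM CPT in Tdp1-knockout DT40 cells stably expressing hTDP1, seeded 400/well; qHTS titration format.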
Chronic BCR inh: blocks chronic active B-cell receptor signaling | ABC-DLBCL IkBa-CBG/CBR reporter, luminescence ratio, 4 h | Potency, µM (titrated, usually from 46.1 µM), without a hit: top-dose activity change, negative = inhibition, hits mostly inhibitors | 340,000 tested, 0.05% active; active = well fitted inhibition curve with a large enough effect in the signal ratio, with a control signal flat, not every such curve was filed as active; inconclusive = small, poorly fitted or top-dose-only effect, or effect the other way, or a change in a side signal; the % refers to the signal ratio;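 note: potency is the fitted concentration of half-maximal effect; plate controls were basal doxycycline-induced cells for no effect and cells given 10 µM MG132 for full effect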
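TMD8 human ABC-DLBCL cells with doxycycline-inducible IκBα–green luciferase fusion and unfused red luciferase, in 0.5% FBS medium; compounds up to 46 uM, 4 h at 37C. Green/red luminescence ratio, filter-overlap corrected, fitted to concentration-response curves.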
TDP1 cell noCPT: qHTS for Inhibitors of human tyrosyl-DNA phosphodiesterase 1 (TDP1): qHTS in cells in absence of CPT. Potency, µM (highest dose often 46.2 µM), inactives show at the top dose activity change, negative = growth inhibition, hits mostly inhibitors. DT40 Tdp1-/- hTDP1 cells, no CPT, ATP luminescence, 48 h. 420,000 tested, 15% active. AID 686978, 2013; note: potency is the fitted concentration of half-maximal effect; % is set by controls: 0 for no effect and ±100 for the full control effect; nearly all actives have a fitted effect of over 55% in size
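Readout: luminescence from CellTiter-Glo after 30 min in the dark at RT. Cells: DT40 Tdp1-/- with stable hTDP1, 400/well. Exposure: compounds alone, ≥48 hr, 37 °C.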
IL1B secr inh: blocks inflammasome-driven IL-1 beta release; THP-1 LPS/ATP IL-1B secretion, AlphaLISA, 16 h; active compounds read low; activity change, % at 57.5 µM; 360,000 tested, 4.7% active; in the data active = activity change below about -50%; inconclusive = mostly about -30% to -49%; note: % is set by controls: 0 for no effect and ±100 for the full control effect
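THP-1 cells pretreated 1 hr with compounds (up to 57.5 uM final), then stimulated with LPS (250 ng/mL final) plus ATP (1.25 mM final); secreted IL-1B measured by AlphaLISA after 16 hr, decreased signal indicating inhibition.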
Numbers without * were called inactive; ? = inconclusive; · = no result given; [ ] = remark or other dose. Only some compounds are listed: those with a hit (about 19% of all), similar ones and a draw of the others. Unless noted, calls come from the whole dose curve; as a rule, active = well fitted curve in the direction sought with a large enough effect; inconclusive = small, poorly fitted or top-dose-only effect, or another doubt; inactive = no such curve, though single readings can be large; an effect the other way counts as inactive or inconclusive.

SMILES | MCF10A rereplic | SW480 rerep | DT40 TDP1 CPT | Chronic BCR inh | TDP1 cell noCPT | IL1B secr inh
O=C(C1CCCCC1)N(Cc1cccnc1)c1nc2ccc(Cl)cc2s1 | · | · | ? | 22% | ? | ·
O=C(NCCc1csc2nc(-c3ccccc3F)nn12)C(=O)Nc1cc(F)ccc1F | · | · | 3% | · | -6% | ·
O=S(=O)(CCOc1ccccc1)c1nc2ccccc2[nH]1 | 5.8µM* | 24% | ? | ? | 23µM* | -26
CCCc1nnc(NC(=O)c2cc(=O)c3cc(C)c(C)cc3o2)s1 | · | · | 4% | · | -19% | ·
O=C(O)c1ccc(C=C(c2nc3ccccc3s2)c2nc3ccccc3s2)cc1 | 18µM* | 6% | ? | -7% | 1% | -108*
Cn1c(=O)[nH]c(=O)c2c1nc(N1CCCCCC1)n2CCSc1nc2ccccc2o1 | 5% | -13% | -14% | -27% | -11% | 17
C=CCn1c(=O)c2ccccc2n2c(SCC(=O)Nc3sc(C)c(CC)c3C(=O)OCC)nnc12 | ? | -41% | ? | -1% | 16µM* | -28
COc1cc(/C=N/NC(=O)c2nnn(-c3nonc3N)c2C(C)C)ccc1OCc1ccccc1 | 0% | -20% | ? | 20% | 21µM* | 43
O=C(Nc1ccc2c(c1)OCCO2)C(c1ccccc1F)n1c(=O)c(-c2cc3ccccc3[nH]2)nc2ccccc21 (centres undefined) | · | · | 15µM* | · | 18µM* | -8
COc1ccc(C2C(C#N)=C(N)Oc3cccc(O)c32)cc1 (centres undefined) | ? | -19% | -17% | -1% | -1% | -12
CCC1(CC)NC(=O)N(CC(=O)OCC(=O)Nc2cc(OC)ccc2OC)C1=O | 1% | 0% | -2% | 0% | 2% | -11
CC(=O)c1ccc(NC(=O)CSc2nc3nn(-c4ccccc4)c(=O)c-3c3n2CCCCC3)cc1 | 0% | 2% | 26µM* | · | 16µM* | 0
Cc1nn(-c2ccccc2)c(N2CCCC2)c1/C=N/NC(=O)c1cc(-c2ccccn2)nc2ccccc12 | 8% | 2% | 21µM* | ? | 12µM* | -7
Cc1ccc(S(=O)(=O)N/N=C\c2ccc3c(c2)OCO3)cc1 | -3% | 21% | -19% | 3% | -7% | 5
CCn1ncc(C2C(C(=O)Nc3ccc(C)cn3)=C(C)NC3=C2C(=O)CCC3)c1C (centres undefined) | 6% | 0% | 22% | 0% | 1% | 8
Cc1coc2cc3oc(=O)c(CC(=O)NCc4ccccc4)c(C)c3cc12 | · | · | 5.8µM* | · | 5.2µM* | ·
COc1ccc(/C=N/NC(=O)c2cccc(Br)c2)cc1CSc1ccccn1 | 15µM* | ? | -28% | -1% | ? | 10
c1cncc(Nc2c3ccccc3nc3ccccc23)c1 | 6% | 5% | ? | ? | 15µM* | -94*
CC(C)(C)NC(=O)C(c1ccc(F)cc1)N(Cc1cccs1)C(=O)c1ccc(CN2CCOCC2)o1 (centres undefined) | 1% | -2% | -7% | 0% | ? | -53*
COc1ccc(C(C)=O)cc1CSc1nc(NCc2ccc(Cl)cc2)c2ccccc2n1 | · | · | ? | 1% | -23% | ·
CC(=O)OCC1OC(OC2C[C@]3(C)C(CC(O)C4C([C@](C)(CCC=C(C)C)OC5OC(CO)C(O)C(O)C5O)CC[C@]43C)[C@@]3(C)CCC(O)C(C)(C)C23)C(O[C@@H]2OC(C)C(O)C(O)C2O)C(O)C1O (some centres undefined) | 0.52µM* | -8% | 3% | -3% | 36% | 39
CCN1C(=O)C(O)(C2COC(C)(C)CC2=O)c2cc(Br)ccc21 (centres undefined) | 13% | 9% | 1.3µM* | ? | 1.2µM* | -9
COc1ccc2nc(SCC(=O)NC3CCCC3)c(C)cc2c1 | 8.2µM* | ? | 16µM* | -6% | 16µM* | 65
Nc1ccccc1S(=O)(=O)C(F)F | 0% | -1% | 2% | 4% | -1% | 31
